FUS yeast rescue: qHTS for Suppressors of FUS Proteinopathy: Primary screen using FUS-linked yeast assay; Potency, µM (top dose mostly 76.6 µM), hits mostly activators; AID 1347120, 2019; 390,000 compounds, 0.24% hits; S. cerevisiae FUS-expressing, growth rescue, OD600, 24 h;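 further: potency means the concentration at half of the fitted maximal effect; plate controls were DMSO vehicle for no effect and reference control for full effect; nearly all actives have a fitted effect of over 55% in size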
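Steps: raffinose overnight preculture; dilution to OD 0.005 in 2% galactose minimal medium; compound addition (concentration series); 24hr at 30C, 99% humidity; absorbance read at 600 nm.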
Abeta rescue: qHTS for compounds that reverse cellular toxicity of Amyloid beta (A-beta) peptide in yeast: Primary Screen; yeast expressing A-beta42, growth rescue, OD600, 48 h; response scale: 0% DMSO, 100% iron-clioquinol control; Potency, µM (top dose mostly 46.1 µM), actives largely listed as activators; 410,000 compounds, 0.063% hits; AID 1347071, 2019; further: potency means the concentration at half of the fitted maximal effect; nearly all actives have a fitted effect of over 55% in size
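Yeast A-beta toxicity model in growth medium with pinned compounds, 48 h at 30 C; growth read as absorbance at 600 nm. Normalized to FeCl3/clioquinol equimolar mix (positive) and DMSO (negative).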
Mm-Cpn inhibitor: Inhibitors of TCP-1 ring complex (TRiC) of Methanococcus maripaludis (MmCpn): qHTS | Potency, µM (titrated, usually from 76.9 µM), inactives show at the top dose activity, negative = inhibition, usual class: inhibitors | 330,000 compounds, 0.031% hits | AID 504842, 2011 | purified Mm-Cpn ATPase, ADP Transcreener TR-FRET; further: potency means the concentration at half of the fitted maximal effect; on the % scale 0 is the no-effect control and ±100 the full control effect; nearly all actives have a fitted effect of over 80% in size
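ATPase read-out: TR-FRET ADP immunoassay (anti-ADP Eu cryptate vs ADP-d2), ex 320 nm, em 590/665 nm; signal drops as ADP forms. Enzyme 25 nM, ATP 10 uM, 30 min at 37°C after 10 min compound preincubation.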
CCT modulator: High-Throughput Screening for Modulators of Cytosolic Chaperonin Activity. purified chaperonin ATPase assay, HTRF ADP detection, 30 min. activity change, % (concentration not given with the values), hits read low. 360,000 compounds, 0.3% hits. AID 651819, 2012; in the data active means activity change below about -30%; further: on the % scale 0 is the no-effect control and ±100 the full control effect
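Enzyme 40 or 20 nM (batch-dependent) in Tris pH 7.4/KCl/MgCl2/DTT; cpd 76 uM single point; ATP 10 uM; 30 min 37 °C; Transcreener ADP HTRF detection, 30 min RT; ratio 665/615.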
aSyn rescue: qHTS of alpha-syn Inhibitors; Potency, µM (titrated, usually from 46.1 µM), without a hit: at the highest dose growth rescue (activation), usual class: activators; AID 652106, 2013; Yeast expressing alpha-synuclein, growth rescue, BacTiter-Glo, 24 h; 370,000 compounds, 0.14% hits; further: potency means the concentration at half of the fitted maximal effect; % of control where 0% means no effect; nearly all actives have a fitted effect of over 65% in size
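Screening used galactose-induced yeast with toxic alpha-synuclein levels, exposed to compound for 24 hr at 30 deg C. Cell growth, read with BacTiter-Glo luminescence, gave the measured signal.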
TDP-43 yeast inh: qHTS of TDP-43 Inhibitors | AID 652104, 2013 | TDP-43 expressing yeast growth rescue, BacTiter-Glo, 24 h | Potency, µM (highest dose often 46.1 µM), for the others: at the top dose growth rescue (activation), hits mostly activators | 410,000 compounds, 1.8% hits; further: potency means the concentration at half of the fitted maximal effect; % of control where 0% means no effect; nearly all actives have a fitted effect of over 50% in size
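In this qHTS, compounds that restore growth of yeast expressing TDP-43 appear as activators. Cells (OD600=0.02, galactose medium, raffinose-pregrown) are incubated with compound 24 hr at 30 deg C and growth is quantified by BacTiter-Glo.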
Active calls of the source: *; i = inactive; ? = inconclusive; / = not tested or not shown. Compounds with a hit are over-represented: about 2.3% of the library has one in this group of screens. Unless noted, the call rests on the fitted dose curve; in most records, active means well fitted curve in the direction sought with a large enough effect; inconclusive means small, poorly fitted or top-dose-only effect, or another doubt; inactive means no such curve, though single readings can be large; an effect the other way counts as inactive or inconclusive.

SMILES	FUS yeast rescue	Abeta rescue	Mm-Cpn inhibitor	CCT modulator	aSyn rescue	TDP-43 yeast inh
Cc1cc(S(=O)(=O)NCCc2csc(-c3cccc(F)c3)n2)ccc1F	i	?	/	/	/	0%
Cc1nn(C)c(C(=O)Nc2ccc(S(=O)(=O)NC34CC5CC(CC(C5)C3)C4)cc2)c1Br	i	?	-3%	0	22µM*	4%
COc1ccc(CCNc2nc(-c3sc(C)nc3C)cs2)cc1OC	i	i	-10%	-2	0%	22µM*
CC(=O)N1CCc2cc(S(=O)(=O)NC3CCN(C(=O)C(C)(C)C)CC3)ccc21	i	/	/	/	/	/
O=C(NCC(c1cccnc1)N1CCN(Cc2ccccc2)CC1)C(=O)Nc1ccc(Cl)cc1 (configuration not stated)	i	i	/	/	/	6%
CC1(C)CC(=O)N(CC(=O)N2CCN(c3cccc(C(F)(F)F)c3)CC2)c2ccccc2S1(=O)=O	i	/	/	/	/	/
O=S(=O)(Nc1ccc(Cl)cn1)c1ccc(Cl)cc1	i	i	-3%	-1	6%	11µM*
CC(C)(C)c1csc(NC(=O)c2cccnc2)n1	i	i	0%	-3	-3%	10%
C/C(=N\O)c1cc(Cl)cc(Cl)c1O	i	i	-2%	-1	?	14µM*
C[C@@H](c1ccccc1)N1C[C@H](COCc2ccccc2)Oc2cc(N3CCC[C@H]3C(N)=O)ccc2S1(=O)=O	?	i	/	-2	19%	9%
COc1ccc(C2=Nn3c(nnc3-c3ccco3)SC2)cc1	i	i	3%	-1	7%	22µM*
COc1ccc(CN(C(=O)/C=C/C(=O)c2ccc(OC)cc2O)C(C(=O)NC2CCCCC2)c2ccncc2)cc1 (configuration not stated)	/	i	-1%	1	35µM*	28%
O=C(Oc1c(Cl)cc(Cl)c2cccnc12)c1ccco1	/	i	1%	1	3.5µM*	?
O=C(CSc1nnc(-c2ccccn2)n1-c1ccccc1)Nc1cccc2ccccc12	i	/	/	/	/	/
O=C(CNC(=O)C1CCCCC1)OCCOc1ccccc1	/	/	/	/	-6%	/
O=C(c1cc(-c2ccc(O)cc2)on1)N1CCN(c2ccc(F)cc2)CC1	i	?	2%	0	15%	16µM*
COc1ccc(OC)c(-c2csc(NC(=O)Cc3ccccc3F)n2)c1	i	i	-2%	1	-5%	?
COc1ccc(OC)c(NC(=O)Nc2c(O)ccc3ccccc23)c1	i	i	/	0	0%	17%
Cc1ccccc1NC(=O)C1C2C=CC(C3CC23)C1C(=O)O (configuration not stated)	i	i	-1%	1	0%	11µM*
CCCCOc1ccc(C(=O)NCCc2ccccc2)cc1	i	i	-1%	1	-1%	15%
Cc1cc(Cl)ccc1OCC(=O)NNC(=O)C1CCN(c2ncnc3sc(C)c(C)c23)CC1	?	i	-6%	-1	1%	22µM*
Cc1ccc(SCc2nc(-c3cccnc3)no2)cc1	i	i	-1%	-1	5%	18µM*
CSc1nc(-c2ccccc2)nn1S(=O)(=O)c1ccccc1	i	i	2%	-50*	-6%	1%
O=C(CSc1nc2ccccc2[nH]1)NN=Cc1ccccc1C(=O)O	i	/	/	/	/	/
Cc1c(C(=O)NCCO)sc2nc3n(c(=O)c12)CCC3	i	i	-2%	-2	-6%	-22%
SMILES	FUS yeast rescue	Abeta rescue	Mm-Cpn inhibitor	CCT modulator	aSyn rescue	TDP-43 yeast inh
C#CCOCCOCCOCCNc1nc(N2CCN(C(=O)CCCCCCCCCCNC(=O)[C@H](CCCCN)n3cc(C)nn3)CC2)nc(N2CCN(C(=O)CCCCCCCCCCNC(=O)[C@@H]([C@H](C)CC)n3cc(CCCCCN)nn3)CC2)n1	/	/	0%	/	/	/
O=C(OCc1cn(Cc2ccc(F)c(F)c2)nn1)N1CCCC1	i	/	/	/	/	/
CCc1nc(SCc2ccc(Br)cc2)n[nH]1	i	i	0%	-1	12%	?
Oc1c(C(Nc2nc3ccccc3s2)c2ccco2)ccc2cccnc12 (configuration not stated)	/	i	-1%	-3	-14%	20µM*
CCOC(=O)Cc1csc(NC(=O)COc2c(C)cccc2C)n1	i	i	0%	0	11%	22%
O=C(N/N=C/C(Br)=C/c1ccccc1)c1ccccc1F	i	i	2%	-5	-16%	14µM*
Cc1ccc(C(=O)C2CCN(CC(=O)N3CCCC3)CC2)cc1	i	/	/	/	/	/
COc1ccccc1OCC(=O)N/N=C/C=C/c1ccc([N+](=O)[O-])o1	/	i	-2%	-2	?	13µM*
COc1cc(C(O)c2nc(-c3cccc(C#N)c3)cs2)ccc1F (configuration not stated)	i	i	/	-19	?	10µM*
COC(=O)CSc1cnc2ccccc2n1	i	i	/	1	-10%	0%
O=C(CCn1c(=O)c2cccn2c2cccnc21)NCc1ccc(Cl)cc1	i	i	/	/	/	21%
CC(=O)O[C@@]12CO[C@@H]1C[C@H](O)[C@@]1(C)C(=O)[C@H](O)C3=C(C)[C@@H](OC(=O)[C@H](O)[C@@H](NC(=O)OC(C)(C)C)c4ccccc4)C[C@@](O)([C@@H](OC(=O)c4ccccc4)[C@H]21)C3(C)C	/	/	/	/	2%	/
Cc1cc(S(=O)(=O)c2ccc(Cl)cc2)nc(S(=O)(=O)c2ccc(Cl)cc2)c1C#N	i	i	/	0	-73%	3.5µM*
Cc1ccc2oc3c(c(=O)c2c1)C(c1cccc(O)c1)N(Cc1ccccc1Cl)C3=O (configuration not stated)	i	i	/	/	/	-10%
FC(F)(F)c1ccc(-c2noc(-c3ccccc3Br)n2)cc1	i	i	/	/	/	20%
N/C(=N\OC(=O)c1ccc(F)cc1)c1ccccc1	/	i	1%	-3	-53%	-80%
Cc1cccc(NC(=S)NC(=O)Cc2ccccc2)c1C	i	7.9µM*	2%	-1	15%	?
O=S(=O)(c1ccc(Cl)cc1)N1CCCC1c1nc(-c2ccc(Cl)cc2)no1 (configuration not stated)	i	i	?	0	19%	-4%
CN(C)C(=O)c1cccc(-c2cccc(-c3nc(C(=O)NCc4ccccc4)cc4c3[C@@H](CCO)N(S(=O)C(C)(C)C)C4)c2)c1 (some centres not stated)	35µM*	i	/	2	4%	18%
Cc1ccccc1C(=O)Nc1c(C)nc2ccccn2c1=O	i	i	/	/	/	6%
O=C1CN(C(=O)COc2ccc(Cl)cc2Cl)C(c2ccccc2)c2cc(F)ccc2N1 (configuration not stated)	32µM*	i	/	/	/	7%
COc1cc2c(NC3CCN(C)CC3)nc(N3CCCN(C)CC3)nc2cc1OCCN(C)C	/	/	/	/	-3%	/
c1ccc(-c2csc(Nc3ccc4c(c3)OCO4)n2)cc1	i	i	/	-1	-1%	14µM*
CC(C)C(NC(=O)c1ccccc1)C(=O)OCC(=O)N1CCCCC1 (configuration not stated)	i	i	-1%	-40*	0%	-6%

Assay outcomes as filed in PubChem.
